Cy5 interf NS3h: Cy5 fluorescence interference, HCV helicase counter-screen | Cy5-dT15 DNA with NS3h; actives lie on both sides; signal over control mean, under 1 quenches | fluorescence interference ratio at 100 µM | 16,000 tested, 6% active | AID 720488;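 active = compound fluorescence over control fluorescence at most 0.8, a quencher, or at least a set upper limit, an enhancer; inactive = ratio between 0.8 and the set upper limit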
HCV NS3h FP: blocks HCV NS3 helicase binding to DNA | NS3h Cy5-dT15 DNA binding, fluorescence polarization | inhibition, % at 100 µM | 16,000 tested, 1.6% active | AID 687043;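 active = inhibition above the average over every tested compound plus 3 SD, cut at about 40% in these data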
Numbers without * were called inactive. The list is not random: actives were taken first. Their share in the collection is about 7.6%.

SMILES	Cy5 interf NS3h	HCV NS3h FP
COC(=O)C1=C(O)/C(=C/c2ccc(OCC(=O)Nc3ccccc3OC)cc2)N=C1C	0.97	-12
COC(=O)c1cc(N2C(=O)C3C4C=CC(C5CC45)C3C2=O)ccc1Cl (stereo not drawn)	0.69*	8
Cc1cc2nc(-c3cc(NC(=O)/C=C/c4ccccc4)ccc3O)oc2cc1C	1.1	-3
Cc1cc(C)c(N2C(=O)NC(=O)C(=Cc3ccoc3)C2=O)c(C)c1	1	42*
N#Cc1c(-c2ccco2)c2c([nH]c1=S)CCCC2	1.1	18
COc1ccc(C)cc1NC(=O)Cc1ccccc1[N+](=O)[O-]	1.1	12
COc1ccccc1-c1coc2cc(OC(=O)c3c(C)cc(C)cc3C)ccc2c1=O	0.99	-3
Cc1cc(NC(=O)c2ccc(Cl)cc2)ccc1-c1cc2ccccc2oc1=O	0.66*	3
CS(=O)(=O)N(Cc1ccc(C(=O)NCCSc2ccccn2)cc1)c1ccccc1	1.1	18
Cc1cc(=O)n2[nH]c(-c3cccs3)cc2n1	1.1	1
C=CCN1C(=O)/C(=C/c2ccc(N(C)C)cc2)C(=O)NC1=S	1.2*	34
CN1CCN(c2ccc(/C=C3\NC(=S)NC3=O)cc2[N+](=O)[O-])CC1	0.61*	1
Cc1cccc(NC(=O)c2ccccc2NC(=O)/C=C\c2ccco2)c1C	0.93	5
CC(C)CCNC(=O)c1cccc([N+](=O)[O-])c1	1	17
Cc1cccc(N2C(=O)/C(=C/c3ccc4c(c3)OCO4)SC2=S)c1C	0.77*	14
COc1ccc(OC)c(NC(=S)NC(=O)c2ccco2)c1	1	-6
Cc1ccc(-c2nc3s/c(=C/c4ccc(C(C)C)cc4)c(=O)n3n2)cc1	1	-1
COCCOC(=O)c1c(C)oc2ccc(OCc3cccc(Cl)c3)cc12	0.79*	9
Cc1ccc(N2CN=C(c3ccccc3)NC2=S)cc1	0.75*	14
COc1ccc(N(CC(=O)Nc2ccccc2Cl)S(=O)(=O)c2ccc(C)cc2)c(OC)c1	1.2*	-1
O=C(Cc1ccc(Br)cc1)Nc1ccccc1F	1.1	-4
COC(=O)c1ccccc1NC(=O)COc1ccc(C)c(C)c1	0.63*	6
CC(C)C(=O)Nc1ccc(C(=O)Nc2ccccc2C(=O)O)cc1	1.1	-12
O=[N+]([O-])c1ccc(N2CCN(S(=O)(=O)Cc3ccccc3)CC2)c(Cl)c1	0.74*	18
CC(C)CN1C(=O)/C(=C/c2ccc([N+](=O)[O-])cc2)SC1=S	1	13
SMILES	Cy5 interf NS3h	HCV NS3h FP
COc1cccc(C2NC(=O)NC(C)=C2C(=O)Nc2ccc(C)c(Cl)c2)c1OC (stereo not drawn)	0.97	-1
O=C(Nc1ccc2c(c1)C(=O)N(c1ccccc1)C2=O)c1ccc2c(c1)C(=O)N(c1ccccc1)C2=O	1	-7
N#C/C(=C\c1ccc(-c2cccc(Cl)c2Cl)o1)C(=O)Nc1cccc2ncccc12	1	4
CCN1C(=O)/C(=C\c2cn(-c3ccccc3)nc2-c2ccc(Br)cc2)SC1=S	1.1	7
COc1ccc(OCC(=O)Nc2ccc(I)cc2Cl)cc1	0.93	3
COc1ccc(CNC(=O)C(=O)Nc2cccc(Cl)c2)cc1	1.1	6
CCOc1ccc(/C=C2\C(=O)NC(=O)N(c3ccc(Cl)cc3)C2=O)cc1Cl	1	26
Cc1cc(/C=C2\C(=O)NC(=S)N(c3ccccc3F)C2=O)c(C)n1-c1cccc([N+](=O)[O-])c1	0.89	12
COc1cc([N+](=O)[O-])ccc1N=S(C)C	0.93	-7
Cc1ccc(C23CC4CC(CC(C(=O)Nc5ccc(C(=O)O)cc5)(C4)C2)C3)cc1	1.1	8
Cc1ccc(OCC(=O)O/N=C(/N)c2ccc(Cl)cc2)cc1	1.1	-8
Cc1ccc2oc(-c3cccc(N)c3C)nc2c1	0.56*	9
COC(=O)c1ccccc1-c1ccc(/C=C2/SC(=S)N(CC(=O)O)C2=O)o1	1	-3
Cc1cc(Cl)ccc1OCC(=O)Nc1ccc(Br)cn1	0.76*	12
O=C(c1nn2c(c1Br)NC(c1cccs1)CC2C(F)(F)F)N1CCOCC1 (stereo not drawn)	1.1	5
O=C1NN(c2ccccc2)C(=O)/C1=C/c1cccc2ccccc12	1	19
O=C1/C(=C/c2cccc(O)c2)SC(=S)N1c1cccc(Br)c1	0.92	5
O=C(Nc1ccc(S(=O)(=O)N2CCCCC2)cc1)c1ccc(F)cc1	0.91	9
O=C1NN(c2ccccc2)C(=O)/C1=C/c1ccc(F)c(Br)c1	0.93	2
CSc1ccc(S(=O)(=O)N(CC(=O)Nc2cccc(Br)c2)c2ccc(C)cc2)cc1	0.85	10
O=C1NC(=O)C(=Cc2ccc(-c3cc(Cl)c([N+](=O)[O-])cc3Cl)o2)C(=O)N1	0.04*	-141
CC(C)=C1C2C=CC1C1C(=O)N(c3cc(C(F)(F)F)ccc3Cl)C(=O)C21 (stereo not drawn)	0.97	8
COc1ccc(/C=C/C(=O)Nc2ccccc2C(F)(F)F)cc1Br	0.99	19
Cc1ccc(C(=O)Nc2nc3ccccc3n2Cc2ccc(Cl)cc2)cc1	1.1	-10
O=C(CSCc1ccccc1)Nc1ccccc1Cl	1	12
SMILES	Cy5 interf NS3h	HCV NS3h FP
COc1ccc(C(=O)CSc2nc3ccccc3c(=O)[nH]2)cc1	1.1	1
COc1ccc(Cl)cc1NC(=O)c1cc2cc([N+](=O)[O-])ccc2oc1=O	1.1	0
COc1ccc(N=C(NOC(C)=O)c2ccc(Cl)cc2)c(OC)c1	0.73*	10
O=S(=O)(c1ccccc1C(O)(c1ccccc1)c1ccccc1)c1ccccc1C(O)(c1ccccc1)c1ccccc1	0.76*	6
O=C(NCCc1ccccc1)c1nn2c(c1Cl)NC(c1ccc(Cl)cc1)CC2C(F)(F)F (stereo not drawn)	0.92	-1
COc1ccc(N(CC(=O)Nc2ccccc2Br)S(C)(=O)=O)c(OC)c1	0.98	7
O=C(CCC1CCCC1)Nc1ccc2c(c1)oc1ccccc12	1.1	5
O=C(NCc1ccccc1)c1ccccc1Cl	0.79*	7
CN1CCN(c2ccc(/C=C3\Sc4ccccc4C3=O)cc2[N+](=O)[O-])CC1	0.79*	-3
O=C1C(=O)N(c2ccccc2Br)C(=O)N1c1cccc(Cl)c1	0.7*	19
CCOc1ccccc1NC(=O)CCN1C(=O)c2ccccc2C1=O	1	20
COc1cc(/C=C2\SC(=S)NC2=O)cc(Br)c1OC	0.97	2
COc1ccc(S(=O)(=O)N(CC(=O)Nc2ccc(C)c(C)c2)c2ccc(C)cc2)cc1OC	1	8
COc1ccc(C(=O)CSc2nc3ccc([N+](=O)[O-])cc3[nH]2)cc1	0.66*	-4
COc1ccc(C2C(=C(O)c3ccc(C)cc3)C(=O)C(=O)N2c2ccc(O)cc2)cc1 (stereo not drawn)	0.97	-26
O=[N+]([O-])c1ccc2c(c1)ONC(c1ccc(Cl)cc1)=N2	0.67*	22
COc1ccc(OC)c(S(=O)(=O)n2c(C)nc3ccccc32)c1	0.93	14
CC(C1CC1)N(Cc1ccccc1)C(=O)Nc1cccc([N+](=O)[O-])c1 (stereo not drawn)	0.61*	7
CN(C)c1ccc(/C=C2\SC(=S)NC2=O)cc1Br	0.95	39
COc1cccc(NC(=O)COc2ccc(C)cc2C)c1	0.78*	13
COc1ccc2c(c1)OCC/C2=N/OC(=O)c1cc(OC)c(OC)c(OC)c1	1.2*	11
Cc1ccc(C(=O)N/C(=C\c2ccccc2F)c2nc(=S)[nH][nH]2)cc1	0.88	7

Bioassay records deposited in PubChem by Milwaukee Institute for Drug Discovery.
